Measured values reported in ChEMBL document CHEMBL3988442, “University of Dundee, Small-Polar-MMV Screening Library” (2021).
Screen size: about 48,000 compounds; about 13,000 (27%) showed an effect of 50% or more. This is one part of the list.

Test system: Wolbachia pipientis
Experiment: Anti-Wolbachia Cell-Based Screen
Format: functional
Parameters: scale not given: in the data most compounds retested in dose-response had high values
Conditions: 5 µM

Row | SMILES | Percent Effect [%]
1 | CCN(C(=O)COC)C(c1cccnc1)c1ccc2c(c1)CCO2 (centres undefined) | 2.856
2 | O=C(CN1CCC(c2cccc(F)c2)C1)NCc1ccco1 (centres undefined) | -26.03
3 | O=C(c1ccc2[nH]cnc2c1)N1CCC(Oc2cccnc2)CC1 | -0.01073
4 | COCCCN(C)C(=O)c1cccc(Nc2cnccn2)c1 | 100
5 | CC(C)c1ccc(CN2CCC(CNS(=O)(=O)C3CC3)C2)cc1 (centres undefined) | -21.58
6 | COC(=O)N1CCCCC1C(=O)N1CCC(c2ccncc2)CC1 (centres undefined) | -8.744
7 | Cc1cccc(Cn2ccc(NS(C)(=O)=O)n2)c1 | -2.498
8 | Cn1ccc(CN2CCC3(CC2)CC(Nc2ccccn2)CO3)n1.O=C(O)C(F)(F)F (centres undefined) | -6.155
9 | CS(=O)(=O)N[C@@H]1CCN(Cc2cccnc2)[C@H]1Cc1cccnc1 | 0.03565
10 | CN1CCOC(CNCc2csc(C3CCCC3)n2)C1 (centres undefined) | 96.75
11 | Cc1ncc2c(n1)CN(C(C(N)=O)c1ccccc1)CC2 (centres undefined) | 4.006
12 | O=C(CSc1ccc2c(c1)OCCO2)NS(=O)(=O)C1CCCCC1 | -3.835
13 | Cc1ccnc(N2CCC(OCCN3CCCCC3)C2)n1 (centres undefined) | 14.04
14 | CCN1CCN(c2nc(C(C)C)nc3c(C)nn(CC)c23)CC1 | -2.933
15 | CCOC(=O)COC1CCN(C(C)=O)CC(=O)N(C)c2ccccc21 (centres undefined) | 107.2
16 | CN(Cc1ccsc1)C(=O)Nc1ccc(=O)n(C)c1 | -4.532
17 | Cc1sc(Br)cc1S(=O)(=O)NCc1ccccn1 | -26.2
18 | Cc1nc2ccccc2nc1NCc1cccc(OCC2CCCO2)c1 (centres undefined) | 113.3
19 | CS(=O)(=O)N1C[C@@H]2CC[C@H](C1)N(C(=O)CCc1n[nH]c3c1CCCC3)C2 | -4.237
20 | Cc1noc(C)c1-c1cccc(C2CCN(CC(=O)N(C)C)CC2)n1 | 159.5
21 | N#Cc1c(Cl)nsc1NCC1(c2ccccc2)CCC1 | 12.51
22 | COc1ccc(CNc2c(C)nn(C(C)C)c2C)cc1 | -4.166
23 | COC(=O)CN(Cc1ccccc1C)C(=O)CCCNC(=O)C1CC1 | -13.3
24 | O=C(c1ccoc1)N1CCC2(CC1)C(=O)Nc1ccccc12 | 5.078
25 | Cc1ccc([C@@H]2CN(C(=O)CCc3ccco3)C[C@H]2N(C)C)cc1 | -4.926
26 | Cn1ccc(C(=O)N2CCCC(c3cc(O)n(C)n3)C2)n1 (centres undefined) | 89.67
27 | COCCC1CN(Cc2cn(CCC(N)=O)c3ccccc23)CCO1 (centres undefined) | -2.901

Row | SMILES | Percent Effect [%]
28 | CN(Cc1cnn(C)c1)S(=O)(=O)N1CCc2ccccc2C1 | 11.11
29 | OCCOc1cc(F)ccc1NCc1nc(-c2ccoc2)no1 | -6.724
30 | CCN1CC(C(=O)NCc2cccc(SC)c2)CC1=O (centres undefined) | -13.72
31 | O=C1NCCN1C1CCN(Cc2ccccn2)CC1 | -4.193
32 | CC(C)N1CCC(Nc2ccn(Cc3ccccn3)n2)C1=O (centres undefined) | 7.705
33 | Cc1ccccc1-n1ccc2nc(N3CCCC3)ncc2c1=O | -4.338
34 | Cc1cccnc1CNCC1(O)CCCN(CC2CCCCC2)C1=O (centres undefined) | -7.545
35 | CN1CCCN(c2nccc(-c3cc(C(=O)O)ccn3)n2)CC1 | -0.2127
36 | Cc1oc(C(=O)O)cc1S(=O)(=O)Nc1cc(Cl)ccc1F | 4.903
37 | CCOc1ccc(Cl)cc1C(C(=O)O)N1CCCC1 (centres undefined) | -26.77
38 | CC(C)NC(=O)CN1CCN(CC2CCOc3ccccc3C2)CC1 (centres undefined) | -2.637
39 | CCc1nccn1CCC(=O)N1CCOC(c2ccc(F)cc2)C1 (centres undefined) | 5.391
40 | Cc1ccc2[nH]c(CN3CC[C@@H](N4CCN(C)CC4)[C@H](O)C3)c(C)c2c1 | 130.9
41 | CCOCCCn1c(NC(=O)c2ccnc(C)n2)nc2ccccc21 | 73.67
42 | COc1ccc(CN2CCC3(CC2)CC(c2cccnc2)CO3)cc1.O=C(O)C(F)(F)F.O=C(O)C(F)(F)F (centres undefined) | 103.1
43 | CCc1cnc(N2CC[C@@H]3CN(C(C)=O)CCO[C@@H]3C2)nc1 | 6.886
44 | Cc1ccc(S(C)(=O)=O)cc1C(=O)NS(=O)(=O)c1ccc(Cl)cc1 | -5.911
45 | Cn1c(SCC(=O)NC(C)(C#N)C2CC2)nc2ccccc21 (centres undefined) | -4.187
46 | CC(C)CC(NC(=O)C1=CCCC1)C(=O)N1CCC(CO)CC1 (centres undefined) | 0.4021
47 | COc1cc(C(F)(F)F)sc1C(=O)O | 103.8
48 | CCN(CCCNc1ncnc2cc(F)c(F)cc12)S(C)(=O)=O | -17.06
49 | CC(=O)N1CCC(NC(=O)CN2CCCc3c(C)ccc(F)c32)CC1 | 97.89
50 | O=C(C1CCOC1)N1CCc2ncnc(NC3CCC3)c2CC1 (centres undefined) | -0.188
51 | CCN(C)Cc1cnc(S(=O)(=O)CC)n1CCOC | 2.274
52 | CCOCC1CC2(CCN(C(=O)CC3=CCCCC3)CC2)CO1 (centres undefined) | -15.26
53 | CC(=O)N1CCC2(CC1)CN(CC1CC1)c1ccc(F)cc12 | 110.5
54 | CC(C)C(NC(=O)c1ccc(Cl)cc1Cl)C(=O)Nc1ccn(C)n1 (centres undefined) | -7.418
